# The supplement of paper PMC12636033
# ± gives the standard deviation of the averaged measurements. In all, about 33,000 sequences were measured (“E-score (rank enrichment, -0.5 to 0.5)”: median about -0.0028, highest 2% from about 0.23 on). The list comes from a sample in which the highest values are over-represented; it also holds similar and randomly drawn sequences.
# System: 2Sb-muMax20 (muMax20 with two 1,3-bis(methyl)benzene Cys staples, A13C/A17C and Q88C/A92C, C-terminal Lys)
# Experiment: PBM 8-mer E-score (E-score (rank enrichment, -0.5 to 0.5)); higher = stronger preferential binding
# Method: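 Protein binding microarray (universal PBM chip covering all 10-mers in fixed probe flanks) with chemically synthesized human Max(13-93) bHLH-LZ analogs (not full-length Max) bearing noncanonical residues (hArg, Tha, Aib, Nle at 65) and aromatic Cys staples. Read-out per 8-mer (and its reverse complement): E-score (rank-based enrichment, -0.5 to 0.5) and Z-score of median probe intensity.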
row,Sequence,PBM 8-mer E-score
1,CGCCCCAC,0.253 ± 0.11
2,ATCCCCTG,0.114 ± 0.01
3,CCTCACTA,0.127 ± 0.035
4,AGTTATAA,0.141 ± 0.061
5,CCTTACTA,0.0233 ± 0.037
6,ATTAACTC,0.136 ± 0.005
7,GCACGTAC,0.0889 ± 0.026
8,ACGGCTTA,0.0267 ± 0.027
9,TACTGGAA,0.187 ± 0.013
10,ACGTCGGC,0.0307 ± 0.079
11,AAGTGGGA,0.281 ± 0.018
12,CAGCTCAG,-0.0712 ± 0.0083
13,ACTATGCC,0.101 ± 0.025
14,GCTACCCC,-0.0378 ± 0.075
15,ATCTAGGG,0.171 ± 0.013
16,TACACATA,0.268 ± 0.019
17,CCATCTTC,0.0281 ± 0.036
18,CCCCGCCC,0.355 ± 0.037
19,GGAGGTTA,0.0654 ± 0.011
20,AATAATAC,0.0444 ± 0.028
21,AACCCTCT,-0.0379 ± 0.0099
22,AAATAGAG,0.114 ± 0.056

row,Sequence,PBM 8-mer E-score
1,CCCACGCG,0.221 ± 0.031
2,CATATGGC,0.142 ± 0.035
3,TCGCGTCA,-0.0876 ± 0.026
4,GAAACATA,0.268 ± 0.048
5,CCTCTACA,0.0181 ± 0.028
6,GTAATTTA,0.0825 ± 0.086
7,ACGTGGAG,0.279 ± 0.0086
8,ACGAAGGC,-0.148 ± 0.011
9,GATAGCTA,0.0488 ± 0.04
10,AACCCATA,0.229 ± 0.016
11,TCCTGGAA,-0.283 ± 0.06
12,ACGCCCCT,0.109 ± 0.11
13,AAGTATTA,0.157 ± 0.094
14,AACAGTCC,-0.0613 ± 0.014
15,ACGCTGAC,-0.0415 ± 0.018
16,CACTTAAG,0.0265 ± 0.011
17,AATATCCA,0.0444 ± 0.082
18,AAGTATAT,0.136 ± 0.0036
19,ATTCGTCG,-0.057 ± 0.028
20,GTAGGGGA,0.24 ± 0.067
21,ATACTTTG,0.18 ± 0.031
22,GTCTTCTA,0.00543 ± 0.00074

row,Sequence,PBM 8-mer E-score
1,AGATTGCA,-0.04038 ± 0.00028
2,ACCCACCG,0.0752 ± 0.014
3,AACGTGCC,0.0151 ± 0.03
4,ATACAACA,0.239 ± 0.053
5,ATGTAATA,0.236 ± 0.065
6,AAATACAC,0.145 ± 0.033
7,CTCTTTGA,-0.0279 ± 0.036
8,ACCCATAG,0.0412 ± 0.039
9,AACCACGC,-0.0289 ± 0.036
10,AGTTATCC,0.119 ± 0.035
11,GGTTTAAC,-0.0252 ± 0.0077
12,CCCCCACC,-0.264 ± 0.062
13,CGAATTAA,0.00973 ± 0.029
14,AGCAGTTC,0.00143 ± 0.078
15,AACACGTG,0.4538 ± 0.0037
16,GAAGGCGC,-0.0372 ± 0.063
17,ATATCCTC,0.262 ± 0.054
18,ATGCCGGG,-0.256 ± 0.0027
19,ATTGTTGC,0.00699 ± 0.061
20,AATAAGTG,0.17 ± 0.066
21,CGTATATA,0.185 ± 0.0076
22,ATACAGTC,-0.00634 ± 0.095

row,Sequence,PBM 8-mer E-score
1,TAAGATAA,0.0702 ± 0.044
2,GCATCTGA,-0.135 ± 0.0046
3,GACATTAA,0.0446 ± 0.036
4,CGATACGA,-0.06 ± 0.12
5,CCTCCCGA,-0.19 ± 0.041
6,ATGTAACG,0.0488 ± 0.0084
7,AGGAAACA,0.0889 ± 0.046
8,ACCTATTC,-0.025 ± 0.024
9,CAAATTCC,0.117 ± 0.042
10,CTTAATAA,-0.0695 ± 0.0064
11,ATTAATTA,0.263 ± 0.034
12,GATGAATC,0.06 ± 0.071
13,GGATATTA,0.128 ± 0.11
14,AATTGGGT,0.2396 ± 0.0021
15,GCTACTAC,0.233 ± 0.0041
16,ACCTTCCG,0.156 ± 0.054
17,GTAGAAAA,0.0997 ± 0.012
18,CGGGATTA,0.032 ± 0.017
19,AATATATA,0.162 ± 0.015
20,CTAACCGC,-0.0848 ± 0.018
21,ATCACGCA,-0.037 ± 0.094
22,CAGACATG,-0.0511 ± 0.076

row,Sequence,PBM 8-mer E-score
1,ATTGGCTG,-0.0784 ± 0.03
2,AAAATGAC,0.134 ± 0.0081
3,CAAGATAA,0.253 ± 0.025
4,GCGAGACA,-0.0901 ± 0.089
5,ACACGGGT,-0.046 ± 0.012
6,GATGACCC,-0.157 ± 0.019
7,ACCCAAGT,0.282 ± 0.052
8,TACAAATA,0.166 ± 0.013
9,ACATTTTA,0.242 ± 0.054
10,ACCCACCC,0.417 ± 0.02
11,CGAACATC,0.0524 ± 0.0016
12,ACCATTAA,0.298 ± 0.038
13,ATATATGG,0.279 ± 0.025
14,AGAGTGAC,-0.11 ± 0.0053
15,ATAAACAT,0.246 ± 0.014
16,ATCAAGCA,-0.0166 ± 0.023
17,GCTACATA,-0.0387 ± 0.017
18,CAACCCCG,-0.0958 ± 0.017
19,AGAACACG,0.104 ± 0.028
20,AGGACAGG,-0.1548 ± 0.00025
21,GACCAGCA,0.0345 ± 0.019
